High-throughput results (PubChem)
ClpP mod: qHTS Assay for Activators of ClpP. purified B. subtilis ClpP, FRET peptide cleavage, 20 min. 340,000 compounds, 1.9% hits. AID 651965, 2013. Potency, µM (top dose mostly 57.5 µM), inactives show at the highest dose activity change, negative = active. ATP-dependent Clp protease proteolytic subunit (Bacillus subtilis (strain 168)), P80244; active means well fitted falling curve with a large enough effect; inconclusive means small, poorly fitted or top-dose-only effect; inactive means no such curve, though single readings can be large or run the other way; further: potency means the concentration at half of the fitted maximal effect; the source files actives as falling curves though it sought activators and does not explain the sign; nearly all actives have a fitted effect of over 65% in size
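FRET quenching reversal measured ClpP activation: 10 microg/mL B. subtilis ClpP at pH 8 with the FRET-FV decapeptide, read at 430 nm after 320 nm excitation. The 20-min minus 0-min signal was scaled between DMSO/no-enzyme wells and ADEP (5.8 microM final).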
D3 antag: blocks the human D3 dopamine receptor; 360,000 compounds, 2.5% hits; max response, negative = inhibition, %; P35462; D3R cells, DiscoveRx beta-arrestin luminescence, antagonist mode; stronger effect = lower value; AID 652054; in the data active means max response below about -50%; inconclusive means no clear call, values can overlap the other calls; further: on the % scale 0 is the no-effect control and ±100 the full control effect
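Cells expressing the human receptor were seeded at 1500 cells/well, incubated overnight at 37 degrees C in 5% CO2, then exposed to library compounds with dopamine controls for 90 minutes at 37 degrees C before luminescent detection.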
DT40 TDP1 CPT: DT40-hTDP1 cell growth loss with CPT; chicken DT40 Tdp1-/-;hTDP1 cells + 20 nM CPT, ATP luminescence, 48 h; Potency, µM (doses to about 46.2 µM), for inactives: top-dose activity change, negative = growth inhibition, hits mostly inhibitors; 420,000 compounds, 12% hits; further: potency means the concentration at half of the fitted maximal effect; on the % scale 0 is the no-effect control and ±100 the full control effect; nearly all actives have a fitted effect of over 55% in size
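Cell growth measured by CellTiter-Glo luminescence after a minimum 48 h, 37 C compound exposure with 20 nM CPT in Tdp1-knockout DT40 cells stably expressing hTDP1, seeded 400/well; qHTS titration format.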
IL1B secr inh: inflammasome signaling inhibition, IL-1 beta readout; 360,000 compounds, 4.7% hits; AID 743279; THP-1 LPS/ATP IL-1B secretion, AlphaLISA, 16 h; stronger effect = lower value; activity change, % at 57.5 µM; in the data active means activity change below about -50%; inconclusive means mostly about -30% to -49%; further: on the % scale 0 is the no-effect control and ±100 the full control effect
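Secreted IL-1B measured by AlphaLISA bead assay after 16 h compound exposure of THP-1 cells; compounds (final up to 57.5 uM) added 1 h before LPS (250 ng/mL) and ATP (1.25 mM) stimulation; lower signal means less secretion.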
DRD3 agonist: D3 dopamine receptor (human) agonism; D3R DiscoveRx beta-arrestin cells, luminescence, 90 min; max activation, %; 410,000 compounds, 0.58% hits; AID 652048; in the data active means max activation above about 30%; further: 0% is about no effect
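Agonist-mode cell screen: cells plated at 1500/well and incubated overnight at 37 °C, then exposed to library compounds for 90 min at 37 °C. Detection reagent was added for 30–60 min at room temperature, and luminescence was read.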
TDP1 cell noCPT: qHTS for Inhibitors of human tyrosyl-DNA phosphodiesterase 1 (TDP1): qHTS in cells in absence of CPT. AID 686978, 2013. Potency, µM (series often up to 46.2 µM), for the others: at the highest dose activity change, negative = growth inhibition, actives largely listed as inhibitors. 420,000 compounds, 15% hits. DT40 Tdp1-/- hTDP1 cells, no CPT, ATP luminescence, 48 h; further: potency means the concentration at half of the fitted maximal effect; on the % scale 0 is the no-effect control and ±100 the full control effect; nearly all actives have a fitted effect of over 55% in size
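Seeded 400 DT40-hTDP1 cells/well (vehicle DMSO, no 20 nM CPT); pinned compounds; ≥48 hr at 37 °C; CellTiter-Glo luminescence as viability measure.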
* hit, by the source's call; ! = not active in a repeat. Rows were chosen to be rich in hits. Some 21% of all compounds tested hit in one or more screens of this group. Unless noted, the call rests on the fitted dose curve; in most records, active means well fitted inhibition curve with a large enough effect; inconclusive means small, poorly fitted or top-dose-only effect; inactive means flat fitted curve, though single readings scatter.

What do the screens show for `Cc1ccc(CCC(=O)Nc2ccc(N(C)C)cc2)o1`?
ClpP mod: -2%; D3 antag: 0; DT40 TDP1 CPT: 16µM*; IL1B secr inh: -6; DRD3 agonist: 5; TDP1 cell noCPT: inconclusive

How did Cc1ccc(C)c(NC(=O)c2cc3ccccn3n2)c1 do in these assays?
ClpP mod: -2%; D3 antag: 8; DT40 TDP1 CPT: -23%; IL1B secr inh: -1; DRD3 agonist: -3; TDP1 cell noCPT: -27%

Results for O=C(c1cc2ccccc2oc1=O)N(Cc1cccc(Cl)c1)C1CCS(=O)(=O)C1 (stereo unspecified) ?
ClpP mod: -21%; DT40 TDP1 CPT: -1%; DRD3 agonist: -10; TDP1 cell noCPT: -2%

Results for COC(=O)[C@H]1C[C@H]2[C@@H]3CC[C@H]4C[C@@H](OC)CC[C@]4(C)[C@H]3CC[C@]2(C)[C@@]2(CCCO2)O1 ?
ClpP mod: 2%; D3 antag: 5; DT40 TDP1 CPT: inconclusive; IL1B secr inh: -4; DRD3 agonist: -18; TDP1 cell noCPT: 16µM*

Results for COc1ccc(NC(=O)C2(C)Cc3c(-c4cccc(C(F)(F)F)c4)ccnc3O2)cc1OC (stereo unspecified) ?
ClpP mod: 2%; D3 antag: -9; DT40 TDP1 CPT: 16µM*; IL1B secr inh: 7; DRD3 agonist: -8; TDP1 cell noCPT: 21µM*

What do the screens show for `COc1cc(CNc2ccc3[nH]c(=O)[nH]c3c2)ccc1OCc1ccc(F)cc1Cl`?
ClpP mod: inconclusive; D3 antag: 17; DT40 TDP1 CPT: inconclusive; IL1B secr inh: inconclusive; DRD3 agonist: 35*!; TDP1 cell noCPT: inconclusive

What do the screens show for `CCCN(Cc1nnc(-c2cccs2)o1)C(=O)CN1C(=O)NC2(CCCCC2)C1=O`?
ClpP mod: -7%; D3 antag: 8; DT40 TDP1 CPT: 3%; IL1B secr inh: -13; DRD3 agonist: -5; TDP1 cell noCPT: -23%

Results for CCOC(=O)CN1C(=O)S/C(=C/c2ccc(N3CCCCC3)o2)C1=O ?
ClpP mod: 1%; D3 antag: 15; DT40 TDP1 CPT: -22%; IL1B secr inh: -1; DRD3 agonist: -1; TDP1 cell noCPT: -12%

Results for COc1cc(CN2CCC(Cc3ccccc3)CC2)cc(OC)c1OC ?
ClpP mod: 0%; D3 antag: inconclusive; DT40 TDP1 CPT: inconclusive; IL1B secr inh: -26; DRD3 agonist: -19; TDP1 cell noCPT: inconclusive

Results for O=S(=O)(c1ccc(Cl)cc1)c1nc(-c2ccccc2F)oc1NCCCN1CCOCC1 ?
ClpP mod: 0%; D3 antag: -60*; DT40 TDP1 CPT: inconclusive; IL1B secr inh: -74*; DRD3 agonist: -31; TDP1 cell noCPT: inconclusive

How did N#CC(C#N)=C1C=C2C=C(N3CCCCC3)CCC2CC1 (stereo unspecified) do in these assays?
ClpP mod: 2%; D3 antag: 3; DT40 TDP1 CPT: 26µM*; IL1B secr inh: -6; DRD3 agonist: 9; TDP1 cell noCPT: 21µM*

What do the screens show for `CCOC(=O)N1CCN(C(=O)c2ccc(CNS(=O)(=O)c3ccc(C)cc3)cc2)CC1`?
ClpP mod: -1%; D3 antag: 47; DT40 TDP1 CPT: -29%; IL1B secr inh: 40; DRD3 agonist: 1; TDP1 cell noCPT: -26%

Results for Cc1ccc(S(=O)(=O)N2CCN(c3nc(-n4cncn4)nc4ccccc34)CC2)cc1 ?
ClpP mod: 4%; DT40 TDP1 CPT: 5%; TDP1 cell noCPT: inconclusive

What do the screens show for `Cn1c(SCC(=O)Nc2ccc(C(N)=O)cc2)nc2c(c1=O)SCC2`?
ClpP mod: -1%; D3 antag: 8; DT40 TDP1 CPT: 7%; IL1B secr inh: 46; DRD3 agonist: 2; TDP1 cell noCPT: -4%

Results for Cc1nc2cccnc2n1C1CCN(C(=O)Nc2ccccc2)CC1 ?
ClpP mod: 0%; DT40 TDP1 CPT: -22%; DRD3 agonist: -1; TDP1 cell noCPT: 0%

Results for COC(=O)C1=C(C(=O)OC)[C@@H]2N(C)c3ccccc3[C@@]23C[C@@H](CO)N(C(=O)C2CCC2)C3=N1 ?
ClpP mod: 1%; D3 antag: -53*; DT40 TDP1 CPT: -2%; IL1B secr inh: -24; DRD3 agonist: -20; TDP1 cell noCPT: -13%

How did CCC(CC)NC(=O)CON=C1c2ccccc2-c2ccccc21 do in these assays?
ClpP mod: -7%; D3 antag: -4; DT40 TDP1 CPT: 21µM*; IL1B secr inh: -16; DRD3 agonist: -1; TDP1 cell noCPT: 16µM*

How did O=C(Nc1ccc2c(c1)OCO2)C1Cc2c(-c3ccc(Cl)cc3)ccnc2O1 (stereo unspecified) do in these assays?
ClpP mod: -28%; D3 antag: inconclusive; DT40 TDP1 CPT: inconclusive; IL1B secr inh: -53*; DRD3 agonist: -11; TDP1 cell noCPT: inconclusive

How did CCCCN(C(=O)c1ccc2c(c1)OCCO2)c1c(N)n(CC(C)C)c(=O)[nH]c1=O do in these assays?
ClpP mod: -4%; D3 antag: 5; DT40 TDP1 CPT: -9%; IL1B secr inh: 1; DRD3 agonist: 2; TDP1 cell noCPT: 0%

Results for CCOC(=O)c1ccc(NC(=O)CSc2nc3ncc(Br)c(C)c3[nH]2)cc1 ?
ClpP mod: -1%; DT40 TDP1 CPT: -21%; DRD3 agonist: -6; TDP1 cell noCPT: 3%

What do the screens show for `Cc1ccc(C(C)C)c(OCCN2CCc3ccccc3C2)c1`?
ClpP mod: 2%; D3 antag: -67*; DT40 TDP1 CPT: inconclusive; IL1B secr inh: -5; DRD3 agonist: -34; TDP1 cell noCPT: inconclusive

Results for CCOC(=O)c1ccc(NC(=O)COCc2cc(-c3ccc4c(c3)OCO4)on2)cc1 ?
ClpP mod: -2%; DT40 TDP1 CPT: -22%; DRD3 agonist: 1; TDP1 cell noCPT: -27%

Results for O=C1CSC(c2cn(-c3ccccc3)nc2-c2ccccc2)N1Cc1ccco1 (stereo unspecified) ?
ClpP mod: 1%; D3 antag: 0; DT40 TDP1 CPT: inconclusive; IL1B secr inh: -24; DRD3 agonist: -10; TDP1 cell noCPT: 18µM*

How did O=C(Nc1ccccc1)NC(Cc1ccc(O)cc1)C(=O)O (stereo unspecified) do in these assays?
D3 antag: -65*; DT40 TDP1 CPT: -5%; IL1B secr inh: -21; DRD3 agonist: 22; TDP1 cell noCPT: -8%

Results for CCCOc1ccccc1C(=O)N(Cc1ccco1)C1CCS(=O)(=O)C1 (stereo unspecified) ?
ClpP mod: 2%; D3 antag: 10; DT40 TDP1 CPT: inconclusive; IL1B secr inh: 16; DRD3 agonist: 2; TDP1 cell noCPT: 18µM*
